Source: PubChem (National Center for Advancing Translational Sciences (NCATS))
GLP-1R agonist = qHTS of GLP-1 Receptor Agonists; 0.007% of 380,000 active; HEK293 GLP-1R CRE-luciferase, luminescence, 4-6 h; cells express a hypersensitive GLP-1R form; Potency, µM (top dose mostly 45.6 µM), inactives show at the highest dose activation, actives largely listed as activators; further: % of control where 0% means no effect
Target sequence (P43220 whole entry, looked up): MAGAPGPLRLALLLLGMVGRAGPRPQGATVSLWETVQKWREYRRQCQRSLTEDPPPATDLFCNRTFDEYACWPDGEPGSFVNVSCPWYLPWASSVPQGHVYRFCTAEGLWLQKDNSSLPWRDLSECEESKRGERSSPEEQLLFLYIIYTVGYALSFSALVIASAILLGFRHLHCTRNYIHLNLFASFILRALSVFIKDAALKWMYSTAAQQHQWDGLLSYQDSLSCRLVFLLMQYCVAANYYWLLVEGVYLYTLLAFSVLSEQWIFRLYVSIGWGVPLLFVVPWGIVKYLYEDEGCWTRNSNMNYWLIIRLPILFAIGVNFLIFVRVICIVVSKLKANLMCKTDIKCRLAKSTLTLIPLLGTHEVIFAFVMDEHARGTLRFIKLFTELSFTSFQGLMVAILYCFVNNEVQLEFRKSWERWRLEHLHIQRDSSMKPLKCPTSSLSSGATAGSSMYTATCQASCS
GLP1R inv ag = qHTS of GLP-1 Receptor Inverse Agonists (Inhibition Mode); Glucagon-like peptide 1 receptor (Homo sapiens), P43220; HEK293 GLP-1R CRE-luciferase, luminescence, 24 h; GLP-1R form is constitutively active; Potency, µM (top dose mostly 38.3 µM), for inactives: at the highest dose activity change, negative = inhibition, most hits filed as inhibitors; 1.6% of 410,000 active; AID 624417, 2012; further: on the % scale 0 is the no-effect control and ±100 the full control effect; nearly all actives have a fitted effect of over 55% in size
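GLP-1R inverse agonism mode: basal reporter luminescence in engineered HEK293 cells measured after one day of compound exposure at 37 deg C, with a 12 min room-temperature detection step.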
Gal4-VP16 FLuc = VP16 counterscreen qHTS for inhibitors of ROR gamma transcriptional activity; Potency, µM (titrated, usually from 53.6 µM), without a hit: at the highest dose activity, negative = inhibition, most hits filed as inhibitors; Drosophila S2 Gal4-VP16 UAS-luciferase, luminescence, 20 h; 3.5% of 310,000 active;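 further: Gal4-VP16 expression switched on by copper sulfate through the metallothionein promoter; on the % scale 0 is the no-effect control and ±100 the full control effect; nearly all actives have a fitted effect of over 50% in size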
RORg inh = qHTS for inhibitors of ROR gamma transcriptional activity. Nuclear receptor ROR-gamma (Mus musculus), P51450. Potency, µM (top dose mostly 53.6 µM), inactives show at the top dose activity change, negative = inhibition, hits mostly inhibitors. Drosophila S2 Gal4-RORgamma UAS-luciferase reporter, 20 h. 5.4% of 310,000 active; further: on the % scale 0 is the no-effect control and ±100 the full control effect; nearly all actives have a fitted effect of over 60% in size
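In this cell-based reporter format, copper sulfate (700 uM final) drives Gal4–ROR gamma fusion expression from a metallothionein promoter in Drosophila Schneider cells; compounds preincubated 1 hr, reporter read after 20 hr at ambient temperature.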
HEK293 tox = qHTS of GLP-1 Receptor Inverse Agonists: Cytotox Screen; HEK293 cAMP-luciferase reporter cells, luminescence, 24 h; Potency, µM (top dose mostly 38.3 µM), without a hit: at the highest dose activity change, negative = inhibition, hits mostly inhibitors; AID 624418, 2012; 0.13% of 410,000 active;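 further: loss of luciferase light is scored as toxicity; on the % scale 0 is the no-effect control and ±100 the full control effect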
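Luminescence readout: signal drop marks cytotoxicity. Plated cells grew 12 h at 37 °C, 5% CO2, received 23 nL compound for 24 h, then got luciferase reagent, read after 12 min at RT.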
The depositor's hits bear a star; ? = inconclusive; / = no result shown; [ ] = remark or other dose. The list is not random: actives were taken first. Their share in the collection is about 5.9%. The call rests on the fitted dose curve; in most records, active means well fitted curve in the direction sought with a large enough effect; inconclusive means small, poorly fitted or top-dose-only effect, or another doubt; inactive means no such curve, though single readings can be large; an effect the other way counts as inactive or inconclusive. Potency means the concentration at half of the fitted maximal effect.

SMILES	GLP-1R agonist	GLP1R inv ag	Gal4-VP16 FLuc	RORg inh	HEK293 tox
O=C(NC(=S)N1CCN(C/C=C/c2ccccc2)CC1)c1ccco1	-7%	-20%	4µM*	1.1µM*	?
Cc1ccc(C)c(NC(=S)NCCSc2ccc(Cl)cc2)c1	-3%	?	5µM*	2.5µM*	?
CCOC(=O)c1cccc(NC(=O)CCc2nc(-c3ccc(C)cc3)no2)c1	-4%	-18%	-29%	3.2µM*	-21%
COc1ccccc1N1CCN(C(=O)CSc2nc3ccccc3nc2N2CCC(C)CC2)CC1	9%	5µM*	-4%	-11%	-1%
Cc1ccccc1Cn1c(Cc2ccccc2)nc2ccccc21	0%	?	?	5.6µM*	?
CCN(CC)S(=O)(=O)c1ccc2nnn(OCC(=O)Nc3cccc(C#N)c3)c2c1	10%	0%	5%	-3%	-29%
Cc1ccc(C(=O)/C=C/Nc2ccccc2C(N)=O)o1	0%	14%	11%	-29%	5%
CCCCN(S(=O)(=O)c1ccccc1)S(=O)(=O)c1ccccc1	18%	10µM*	-7%	?	-5%
Cc1cccc(C2=N[C@@H](Cc3ccccc3)CO2)c1	/	/	-15%[96.6 µM]	-25%[96.6 µM]	/
CC(C)c1ccc(/C=C(\C#N)c2nc(-c3ccc(O)cc3)cs2)cc1	/	-12%	/	/	42%
O=C(Nc1nnc(C2=COCCO2)o1)c1cccc(Br)c1	-1%	-7%	0.5µM*	0.35µM*	-30%
Cc1ccc(/C=N/NC(=O)c2nnn(-c3nonc3N)c2-c2ccccc2)o1	12%	13%	?	10µM*	1%
CCc1cc(-c2[nH]ncc2-c2ccc([N+](=O)[O-])cc2)c(O)cc1OC	18%	?	20µM*	13µM*	0%
CC(OC(=O)c1ccc2ccccc2c1)C(=O)N(C)Cc1ccccc1 (stereo unspecified)	-8%	?	/	/	-9%
COc1cc(C)nc(-n2nc(C)cc2OC)n1	-3%	4%	?	3.2µM*	0%
C[C@H](O)CNC(=O)c1[nH]cnc1C(=O)Nc1ccc(CNC(=O)OC(C)(C)C)cc1	15%	35%	/	/	1%
O=C(Cc1cccs1)NNC(=S)NC(=O)c1ccco1	0%	9%	19%	7.9µM*	5%
O=C(Nc1cnc2sccn2c1=O)c1ccccc1Cl	-6%	-6%	?	7.1µM*	8%
COc1cccc(C2C(C(C)=O)=C(O)C(=O)N2CCc2c[nH]c3ccccc23)c1 (stereo unspecified)	-3%	-23%	1%	112µM*	5%
COc1ccc2c(c1-c1c3c(cc(Br)c1OC)CCCC3)CCCC2	/	/	-3%	-4%	/
O=c1[nH]c(NNC(=S)NCc2ccccc2)nc2c1C1(CCCCC1)Cc1ccccc1-2	-4%	?	2.8µM*	2.5µM*	-10%
O=C(CCN1C(=O)/C(=C/c2ccccc2Cl)SC1=S)Nc1ccccc1C(=O)O	0%	8%	2%	34%	-1%
COc1ccccc1NNC(=O)c1cc(C(C)(C)C)nn1Cc1ccccc1	11%	?	-5%	?	-15%
CCOC(=O)c1c(-c2ccc(OC)c(OC)c2)csc1NC(=O)c1ccc(C)cc1	/	5%	/	/	4%
O=C(O)c1cccc(NC(=O)c2cn(-c3ccccc3)nc2-c2cc3ccccc3o2)c1	16%	21%	-7%	?	0%[1.53 µM]
SMILES	GLP-1R agonist	GLP1R inv ag	Gal4-VP16 FLuc	RORg inh	HEK293 tox
COc1ccc(CNC(=S)N/N=C/c2ccc(O)c(OC)c2)cc1	24%	?	16µM*	10µM*	8%[1.53 µM]
O=[N+]([O-])c1ccc(NCCCNS(=O)(=O)c2ccc(Cl)cc2)c(Cl)c1	-2%	11µM*	?	?	10%
CCC[C@@H]1O[C@@H]2C[C@@H]3[C@H]4CCC5=CC(=O)C=C[C@@]5(C)[C@H]4[C@H](O)C[C@@]3(C)[C@@]2(C(=O)CO)O1	-1%	/	-2%[17 µM]	-31%[16.9 µM]	/
O=C(NC(=S)Nc1nc2c(s1)CSc1ccccc1-2)c1ccccc1	-1%	-4%	?	16µM*	7%
COc1ccc(CNC(=S)Nc2cccc(F)c2)cc1	-3%	?	6.3µM*	10µM*	3%
O=c1sc(Nc2ccccc2)nc2ccccc12	9%	42%	-6%	-10%	10%
CCN(CC)CCNC(=O)c1[nH]c2ccc(OCc3ccccc3)cc2c1C	-4%	-3%	-17%	13µM*	?
CSCCC=O	/	/	8%	11%	/
Cc1nc2cc(Cl)ccc2n1-c1ccccc1	7%	?	-22%	16µM*	4%
CCCC(C)C(=O)Nc1nc(C)c(-c2csc(Nc3ccccc3OC)n2)s1 (stereo unspecified)	-5%	2%	?	-1%	11%
COc1ccccc1N1CCN(S(=O)(=O)c2ccc3c(c2)NC(=O)C(C)S3)CC1 (stereo unspecified)	5%	10µM*	?	?	-5%
CCc1ccc(NC(=O)Cn2c(=O)n(-c3ccc(Cl)c(Cl)c3)c(=O)c3c(C)c(C)sc32)cc1	/	-19%	/	/	0%
CCN(c1ccc(OC)cc1)S(=O)(=O)c1ccc(-c2cc(C)no2)s1	20%	7.9µM*	-2%	2%	-47%
S=C(Nc1ccccc1Cl)N(Cc1cccnc1)Cc1ccco1	10%	-1%	8%	-17%	11%
COc1ccc(/C=C(\C#N)c2nc3ccccc3n2C)c(OC)c1	/	?	/	/	-26%
O=C(COC(=O)c1ccccn1)Nc1nc(-c2cccc([N+](=O)[O-])c2)cs1	10%	17%	35µM*	13µM*	2%
Cc1cc(Nc2cccc(Cl)c2)nc2ccc(NC(=O)c3cccnc3)cc12	-6%	?	/	/	?
CS(=O)(=O)CCC(C(=O)Nc1cccc(C(F)(F)F)c1)N1Cc2ccccc2C1=O (stereo unspecified)	/	-6%	/	/	21%
Cc1ccc(C)c(NC(=O)CN2C(=O)CSc3nc(C)cc(C)c32)c1	/	13%	/	/	6%
CNc1ncncc1-c1c(C)noc1C	/	/	-3%	11%	/
S=c1[nH]nc(-c2ccncc2)n1CC1CCCO1 (stereo unspecified)	-3%	7%	-5%	-61%	-4%
